Counter-ions that a name gives are not always drawn.
test system: Saccharomyces cerevisiae BY4741 SeMeCo community; assay: z-score of subpopulation abundance vs DMSO median, subpopulation auxotrophic for HUM; higher = larger share of this subpopulation than in DMSO controls; conditions: 10 µM; 24 h; SM minimal medium; subpopulation (auxotrophy): HUM
Experimental: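 Fluorescent four-plasmid SeMeCo (self-establishing metabolically cooperating S. cerevisiae BY4741 community; plasmids pH-mRuby2, pL-mWasabi, pU-eCFP, pM-TagRFP657) was grown 24 h in minimal SM medium with each Selleck FDA-approved drug at 10 µM in 384-well plates. Cells were fixed and imaged by high-content confocal microscopy. For each auxotrophic subpopulation (and the prototroph), a z-score gives the deviation from the DMSO vehicle-control population median.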

| Structure (SMILES) | z-score of subpopulation abundance |
| --- | --- |
| C#C[C@]1(O)CC[C@H]2[C@@H]3CCC4=CCCC[C@@H]4[C@H]3C(=C)C[C@@]21CC [Desogestrel] | -0.05 |
| CO/N=C(\C(=O)N[C@@H]1C(=O)N2C(C(=O)O)=CCS[C@H]12)c1csc(N)n1 [Ceftizoxime sodium] | 0.09 |
| O=C(N[C@H](CO)[C@H](O)c1ccc([N+](=O)[O-])cc1)C(Cl)Cl [Chloramphenicol] | 0.42 |
| CN(C)CCC=C1c2ccccc2C=Cc2ccccc21 [Cyclobenzaprine HCl] | -0.09 |
| CC(C)[C@H]1CC[C@H](C(=O)N[C@H](Cc2ccccc2)C(=O)O)CC1 [Nateglinide] | -0.11 |
| O=C(c1ccc(OCCN2CCCCC2)cc1)c1c(-c2ccc(O)cc2)sc2cc(O)ccc12 [Raloxifene] | -0.2 |
| COc1ccccc1OCC(O)CN1CCN(CC(=O)Nc2c(C)cccc2C)CC1 (stereo not given) [Ranolazine 2HCl] | -0.12 |
| Clc1ccc(CSC(Cn2ccnc2)c2ccc(Cl)cc2Cl)cc1 (stereo not given) [Sulconazole Nitrate] | 6.12 |
| NCCNc1ccc(NCCN)c2c1C(=O)c1ccncc1C2=O [Pixantrone Maleate] | -5.6 |
| CC1(C)S[C@@H]2[C@H](NC(=O)[C@H](N)c3ccccc3)C(=O)N2[C@H]1C(=O)OCOC(=O)[C@@H]1N2C(=O)C[C@H]2S(=O)(=O)C1(C)C [Sultamicillin] | 1.4 |
| CC(C(=O)O)c1cccc(C(=O)c2ccccc2)c1 (stereo not given) [Ketoprofen] | -0.02 |
| O=C1c2cccc3c2[C@H](CCC3)CN1[C@@H]1CN2CCC1CC2 [Palonosetron] | 0.12 |
| CC(=O)NC[C@H]1CN(c2ccc(N3CCOCC3)c(F)c2)C(=O)O1 [Linezolid] | 0.01 |
| CC1(C)S[C@@H]2[C@H](NC(=O)[C@H](N)c3ccc(O)cc3)C(=O)N2[C@H]1C(=O)O [Amoxicillin Sodium] | -0.13 |
| Cc1ccsc1/C=C/C1=NCCCN1C [Morantel tartrate] | -0.08 |
| CN1CC2c3ccccc3Oc3ccc(Cl)cc3C2C1 (stereo not given) [Asenapine maleate] | 0.01 |
| COc1ccc(C2CNC(=O)C2)cc1OC1CCCC1 (stereo not drawn) [S- (+)-Rolipram] | -0.99 |
| CC1(C)[C@H](C(=O)O)N2C(=O)C[C@H]2S1(=O)=O [Sulbactam] | -0.35 |
| Nc1nc(N)c2nc(-c3ccccc3)c(N)nc2n1 [Triamterene] | -6.05 |
| CS(=O)(=O)c1ccc([C@@H](O)[C@@H](CO)NC(=O)C(Cl)Cl)cc1 [Thiamphenicol] | -0.08 |

| Structure (SMILES) | z-score of subpopulation abundance |
| --- | --- |
| CC(C)(O/N=C(\C(=O)N[C@@H]1C(=O)N2C(C(=O)[O-])=C(C[n+]3ccccc3)CS[C@H]12)c1csc(N)n1)C(=O)O [Ceftazidime] | 0.14 |
| CNCCCC1c2ccccc2C=Cc2ccccc21 [Protriptyline hydrochloride] | 0.54 |
| Cc1noc(NS(=O)(=O)c2ccc(N)cc2)c1C [Sulfisoxazole] | 1.21 |
| CCC(C)n1ncn(-c2ccc(N3CCN(c4ccc(OCC5COC(Cn6cncn6)(c6ccc(Cl)cc6Cl)O5)cc4)CC3)cc2)c1=O (stereo not given) [Itraconazole] | 9.21 |
| Clc1ccc2c(N3CCN(CCCN4CCN(c5ccnc6cc(Cl)ccc56)CC4)CC3)ccnc2c1 [Piperaquine phosphate] | -0.06 |
| CCn1cc(C(=O)O)c(=O)c2cc(F)c(N3CCN(C)CC3)cc21 [Pefloxacin Mesylate Dihydrate] | -0.06 |
| CCCCNc1ccc(C(=O)OCCN(C)C)cc1 [Tetracaine HCl] | 0.58 |
| CC[C@@H]1/C=C(\C)C[C@H](C)C[C@H](OC)[C@H]2O[C@@](O)(C(=O)C(=O)N3CCCC[C@H]3C(=O)O[C@H](/C(C)=C/[C@@H]3CC[C@@H](O)[C@H](OC)C3)[C@H](C)[C@@H](O)CC1=O)[C@H](C)C[C@@H]2OC [Ascomycin (FK520)] | 2.57 |
| CC(C(=O)O)c1ccc(C(=O)c2cccs2)cc1 (stereo not given) [Suprofen] | -1.16 |
| CN1CCN(CCCN2c3ccccc3Sc3ccc(Cl)cc32)CC1 [Prochlorperazine dimaleate salt] | 1.51 |
| NC[C@@H]1O[C@H](O[C@H]2[C@@H](O)[C@H](O[C@@H]3[C@@H](O)[C@H](N)C[C@H](N)[C@H]3O[C@H]3O[C@H](CO)[C@@H](O)[C@H](O)[C@H]3N)O[C@@H]2CO)[C@H](N)[C@@H](O)[C@@H]1O [Paromomycin Sulfate] | 0.69 |
| CC(C)COc1ccc(CNC(=O)N(Cc2ccc(F)cc2)C2CCN(C)CC2)cc1 [Pimavanserin] | -0.82 |
| CO[C@H]1C[C@@H]2CC[C@@H](C)[C@@](O)(O2)C(=O)C(=O)N2CCCC[C@H]2C(=O)O[C@H]([C@H](C)C[C@@H]2CC[C@@H](OCCO)[C@H](OC)C2)CC(=O)[C@H](C)/C=C(\C)[C@@H](O)[C@@H](OC)C(=O)[C@H](C)C[C@H](C)/C=C/C=C/C=C/1C [Everolimus (RAD001)] | 32.4 |
| COc1cccc(-c2c(C)n(Cc3c(F)cccc3C(F)(F)F)c(=O)n(C[C@H](NCCCC(=O)O)c3ccccc3)c2=O)c1F [Elagolix Sodium] | 0.12 |
| C[C@H]1c2cccc(O)c2C(O)=C2C(=O)[C@]3(O)C(O)=C(C(N)=O)C(=O)[C@@H](N(C)C)[C@@H]3[C@@H](O)[C@@H]21 [Doxycycline] | -1.21 |
| C[C@@H]1CN(c2c(F)c(N)c3c(=O)c(C(=O)O)cn(C4CC4)c3c2F)C[C@H](C)N1 [Sparfloxacin] | -0.04 |
| CC(c1cc2ccccc2s1)N(O)C(N)=O (stereo not given) [Zileuton] | -0.33 |
| CC(=O)Oc1ccccc1C(=O)O [Aspirin] | -0.14 |
| NC(=O)c1cnccn1 [Pyrazinamide] | 0.08 |
| CCCN[C@H]1CCc2nc(N)sc2C1 [Pramipexole 2HCl Monohydrate] | -0.88 |
